Values joined by “and” are separate entries in the source; they are usually repeats but may differ in a detail not shown here. Identical values can stand only once. Records with an inconclusive call do not appear. Active and inactive are the calls of the source. Unless noted, calls follow the shape of the full dose curve.
Experiments:
[1] = target: Bile acid receptor (Homo sapiens) (UniProt Q96RI1); test: qHTS assay for small molecule agonists of farnesoid X receptor signaling (AID 588527); conditions: HEK293T FXR-UAS-bla, beta-lactamase ratio, 16 h; activation: stronger effect = higher value;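 also: series mostly up to about 77 µM; 0% = vehicle basal and 100% = reference agonist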
Sequence of Bile acid receptor (Homo sapiens) (Q96RI1 whole entry, looked up): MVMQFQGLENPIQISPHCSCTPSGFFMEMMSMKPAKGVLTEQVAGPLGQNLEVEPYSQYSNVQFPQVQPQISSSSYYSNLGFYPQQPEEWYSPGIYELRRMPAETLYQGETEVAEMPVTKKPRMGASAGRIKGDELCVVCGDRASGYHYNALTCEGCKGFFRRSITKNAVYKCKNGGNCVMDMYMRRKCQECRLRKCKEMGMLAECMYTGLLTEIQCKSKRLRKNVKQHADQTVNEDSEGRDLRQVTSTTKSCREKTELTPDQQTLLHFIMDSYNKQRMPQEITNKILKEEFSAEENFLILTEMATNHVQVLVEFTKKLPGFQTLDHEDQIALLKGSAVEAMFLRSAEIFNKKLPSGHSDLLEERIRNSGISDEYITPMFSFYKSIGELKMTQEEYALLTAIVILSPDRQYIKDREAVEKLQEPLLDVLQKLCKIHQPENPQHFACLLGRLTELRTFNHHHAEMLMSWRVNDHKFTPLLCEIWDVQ
Summary of the method: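 FXR-UAS-bla HEK293T cells (10% dialyzed FBS) preincubated 5-7 h at 37 C, then compounds at up to 92 uM for 16 h at 37 C. CCF4 beta-lactamase read-out after 2 h RT. Normalized to chenodeoxycholic acid (100 uM) and DMSO; Hill fit gave EC50 and efficacy.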

[2] = qHTS for Inhibitors of the Functional Ribonucleoprotein Complex (vRNP) of Lassa (LASV) Arenavirus: LASV Primary Screen - GLuc reporter signal (AID 1347082; calls by dose curve; tested in HEK293 reporter line; also: series mostly up to about 57 µM; % is scaled to controls: 0 for no effect and ±100 for the full control effect; nearly all actives have a fitted effect of over 60% in size)
[3] = qHTS for Inhibitors of the Functional Ribonucleoprotein Complex (vRNP) of Lassa (LASV) Arenavirus: Viability assay - alamar blue signal for LASV Primary Screen (AID 1347083; calls by dose curve; tested in HEK293 reporter line; also: series mostly up to about 57 µM; % is scaled to controls: 0 for no effect and ±100 for the full control effect; nearly all actives have a fitted effect of over 80% in size)
[4] = qHTS for Inhibitors of the Functional Ribonucleoprotein Complex (vRNP) of Lymphocytic Choriomeningitis Arenaviruses (LCMV): Viability assay - alamar blue signal for LCMV Primary Screen (AID 1347085; calls by dose curve; tested in HEK293 reporter line; also: series mostly up to about 57 µM; % is scaled to controls: 0 for no effect and ±100 for the full control effect; nearly all actives have a fitted effect of over 80% in size)
[5] = target: Nucleoprotein (Lymphocytic choriomeningitis virus (strain Armstrong)) (UniProt P09992); test: qHTS for Inhibitors of the Functional Ribonucleoprotein Complex (vRNP) of Lymphocytic Choriomeningitis Arenaviruses (LCMV): LCMV Primary Screen - GLuc reporter signal (AID 1347086); also: series mostly up to about 57 µM; % is scaled to controls: 0 for no effect and ±100 for the full control effect; nearly all actives have a fitted effect of over 70% in size
Sequence of Nucleoprotein (Lymphocytic choriomeningitis virus (strain Armstrong)) (P09992 whole entry, looked up): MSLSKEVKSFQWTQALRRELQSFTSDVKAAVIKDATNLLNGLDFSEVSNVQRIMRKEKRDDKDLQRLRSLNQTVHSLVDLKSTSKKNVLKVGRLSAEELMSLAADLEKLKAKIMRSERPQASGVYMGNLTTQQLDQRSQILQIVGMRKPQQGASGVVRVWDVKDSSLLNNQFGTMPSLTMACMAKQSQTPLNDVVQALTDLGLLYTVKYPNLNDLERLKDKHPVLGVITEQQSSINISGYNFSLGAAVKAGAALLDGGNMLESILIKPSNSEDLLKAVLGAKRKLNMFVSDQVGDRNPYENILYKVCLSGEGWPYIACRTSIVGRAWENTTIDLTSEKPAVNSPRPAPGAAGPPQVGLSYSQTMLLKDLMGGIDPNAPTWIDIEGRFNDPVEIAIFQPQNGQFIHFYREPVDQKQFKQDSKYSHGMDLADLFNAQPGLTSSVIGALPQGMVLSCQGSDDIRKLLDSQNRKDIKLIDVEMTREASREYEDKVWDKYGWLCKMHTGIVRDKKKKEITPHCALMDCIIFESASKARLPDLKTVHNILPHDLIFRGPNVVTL

[6] = target: Alpha-galactosidase (Coffea arabica) (UniProt Q42656); test: Counterscreen for Glucocerebrosidase Inhibitors: qHTS Assay for Coffee Bean alpha-Galactosidase at pH 4.5 (AID 957; active = well fitted curve in the direction sought with a large enough effect; an effect the other way counts as inactive or inconclusive;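 also: series mostly up to about 77 µM; plate controls were enzyme alone for no effect and no enzyme for full effect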)
Sequence of Alpha-galactosidase (Coffea arabica) (Q42656 whole entry, looked up): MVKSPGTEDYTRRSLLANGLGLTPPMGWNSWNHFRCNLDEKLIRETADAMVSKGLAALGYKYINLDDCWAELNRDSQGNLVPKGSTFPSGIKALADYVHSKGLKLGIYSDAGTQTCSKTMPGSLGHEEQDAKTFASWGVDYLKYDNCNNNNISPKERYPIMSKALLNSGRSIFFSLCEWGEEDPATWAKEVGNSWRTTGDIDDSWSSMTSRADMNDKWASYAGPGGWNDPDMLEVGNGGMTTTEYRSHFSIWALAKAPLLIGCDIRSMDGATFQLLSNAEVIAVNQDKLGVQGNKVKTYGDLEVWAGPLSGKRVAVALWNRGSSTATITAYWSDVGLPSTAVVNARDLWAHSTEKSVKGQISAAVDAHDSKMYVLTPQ
Summary of the method: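 Green coffee bean enzyme (2 nM final) was incubated with compounds (0.7 nM to 77 uM) and 4-methylumbelliferyl alpha-D-galactopyranoside (80 uM final) in 50 mM citric acid, 0.005% Tween-20, pH 4.5, 20 min at room temperature; AC50 from Hill fits.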

[7] = target: Alpha-galactosidase (Coffea arabica) (UniProt Q42656); test: Counterscreen for Glucocerebrosidase Inhibitors: qHTS Assay for Coffee Bean alpha-Galactosidase at pH 5.9 (AID 998; active = well fitted curve in the direction sought with a large enough effect; an effect the other way counts as inactive or inconclusive;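 also: plate controls were uninhibited enzyme for no effect and no-enzyme basal signal for full effect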)
Summary of the method: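 Green coffee bean enzyme (2 nM final) was incubated with compounds (0.7 nM–77 uM) and 4-methylumbelliferyl alpha-D-galactopyranoside (80 uM) in citrate buffer pH 5.9, 20 min at room temperature. High-pH stop; fluorescence 365/440 nm; AC50 from Hill fits.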

[8] = Inducers of the Endoplasmic Reticulum Stress Response (ERSR) in human glioma: Validation (AID 504836; active = well fitted curve in the direction sought with a large enough effect; an effect the other way counts as inactive or inconclusive; also: 0% is about no effect)
Summary of the method: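 Stably transfected U87-MG human glioma cells carrying a GRP78-based luminescent sensor were seeded at 1000 cells/well, pin-dosed with compounds and incubated 16 h. Luciferase reagent was then added, and end-point luminescence was read after 10 min at room temperature.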

[9] = target: Estrogen receptor (Homo sapiens) (UniProt P03372); test: qHTS assay for small molecule antagonists of estrogen receptor alpha signaling (AID 588513; active = well fitted curve in the direction sought with a large enough effect in the signal ratio, with a control signal flat, not every such curve was filed as active; the % refers to the signal ratio; also: % is scaled to controls: 0 for no effect and ±100 for the full control effect)
Sequence of Estrogen receptor (Homo sapiens) (P03372 whole entry, looked up): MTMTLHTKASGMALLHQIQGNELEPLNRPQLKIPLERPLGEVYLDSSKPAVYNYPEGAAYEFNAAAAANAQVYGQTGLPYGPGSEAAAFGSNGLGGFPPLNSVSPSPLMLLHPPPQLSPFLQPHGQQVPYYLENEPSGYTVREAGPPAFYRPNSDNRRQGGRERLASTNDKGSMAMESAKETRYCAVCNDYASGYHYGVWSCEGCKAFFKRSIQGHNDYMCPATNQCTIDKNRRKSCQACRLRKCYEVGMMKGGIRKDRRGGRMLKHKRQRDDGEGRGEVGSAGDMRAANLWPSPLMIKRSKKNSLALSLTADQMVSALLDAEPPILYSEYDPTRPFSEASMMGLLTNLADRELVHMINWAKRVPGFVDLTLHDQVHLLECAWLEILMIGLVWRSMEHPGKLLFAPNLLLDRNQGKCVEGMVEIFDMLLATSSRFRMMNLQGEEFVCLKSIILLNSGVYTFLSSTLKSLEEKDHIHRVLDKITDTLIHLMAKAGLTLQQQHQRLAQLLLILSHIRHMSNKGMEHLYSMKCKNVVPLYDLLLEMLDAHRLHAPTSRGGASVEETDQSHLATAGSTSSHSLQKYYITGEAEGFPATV
Summary of the method: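 Fluorescence from CCF4 substrate after 2 h at room temperature gave reporter activity; cells had been exposed to compound and 0.5nM 17-beta-estradiol for 18 h at 37 C. Hill-equation fitting yielded IC50 and maximal response.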

[10] = target: Thyroid hormone receptor beta (Homo sapiens) (UniProt P10828); test: qHTS assay for small molecule agonists of thyroid hormone receptor beta signaling (AID 588545)
Sequence of Thyroid hormone receptor beta (Homo sapiens) (P10828 whole entry, looked up): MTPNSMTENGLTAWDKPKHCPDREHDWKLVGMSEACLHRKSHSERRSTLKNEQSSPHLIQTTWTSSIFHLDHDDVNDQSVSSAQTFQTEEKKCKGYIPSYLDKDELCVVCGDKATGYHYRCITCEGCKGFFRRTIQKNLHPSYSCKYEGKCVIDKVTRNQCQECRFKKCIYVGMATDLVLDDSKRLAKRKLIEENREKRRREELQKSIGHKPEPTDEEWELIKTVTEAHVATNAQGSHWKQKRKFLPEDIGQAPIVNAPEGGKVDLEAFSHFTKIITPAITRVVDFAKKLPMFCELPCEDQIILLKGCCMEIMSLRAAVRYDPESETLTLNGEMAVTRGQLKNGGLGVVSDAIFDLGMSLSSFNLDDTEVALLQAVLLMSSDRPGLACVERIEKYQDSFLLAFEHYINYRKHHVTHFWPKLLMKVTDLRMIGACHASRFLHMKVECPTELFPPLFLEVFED
Summary of the method: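 Cells (2500/well) were seeded, incubated 4 hrs at 37 C, dosed with a compound series, incubated 18 hrs, loaded with CCF4 dye for 2 hrs at RT, then read for fluorescence. Data were scaled between DMSO (0%) and 10 nM T3 (100%).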

[11] = target: Voltage-gated inwardly rectifying potassium channel KCNH2 (Homo sapiens) (UniProt Q12809); test: qHTS Assay for Small Molecule Inhibitors of the Human hERG Channel Activity (AID 588834; active = well fitted curve in the direction sought with a large enough effect; an effect the other way counts as inactive or inconclusive;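 also: top concentration of the series differs between compounds; % is scaled to controls: 0 for no effect and ±100 for the full control effect; lower thallium flux fluorescence means stronger hERG block; nearly all actives have a fitted effect of over 50% in size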)
Summary of the method: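 hERG-BacMam U2OS, 2000 cells/well; 0.7X FluxOR loading 1 hr RT dark; cpd ~10 min 37 °C; stim buffer; FDSS fluorescence 2 min @ 1 s; AC50 Hill fit.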

[12] = qHTS assay for small molecule agonists of the antioxidant response element (ARE) signaling pathway measured by Nrf2-dependant transcriptional activity (AID 720636; active = well fitted curve in the direction sought with a large enough effect in the repeat runs; an effect the other way counts as inactive or inconclusive; also: % of control where 0% means no effect)
Summary of the method: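 ARE-luc HepG2 cells carrying an Nrf2-responsive luciferase reporter were plated in medium with 1% dialyzed FBS, left 6 hr at 37 C to attach, then exposed to compound for 16 hr. Luciferase luminescence was read after ONE-Glo addition.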

[13] = target: Glucocorticoid receptor (Homo sapiens) (UniProt P04150); test: qHTS assay for small molecule agonists of glucocorticoid receptor signaling (AID 588532; active = well fitted curve in the direction sought with a large enough effect in the signal ratio, with a control signal flat; the % refers to the signal ratio;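 also: 100% = dexamethasone at 0.1 µM and 0% = DMSO only wells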); conditions: HeLa MMTV-bla, beta-lactamase ratio, agonist, 18 h; stronger effect = higher value; percent of dexamethasone control, DMSO zero
Sequence of Glucocorticoid receptor (Homo sapiens) (P04150 whole entry, looked up): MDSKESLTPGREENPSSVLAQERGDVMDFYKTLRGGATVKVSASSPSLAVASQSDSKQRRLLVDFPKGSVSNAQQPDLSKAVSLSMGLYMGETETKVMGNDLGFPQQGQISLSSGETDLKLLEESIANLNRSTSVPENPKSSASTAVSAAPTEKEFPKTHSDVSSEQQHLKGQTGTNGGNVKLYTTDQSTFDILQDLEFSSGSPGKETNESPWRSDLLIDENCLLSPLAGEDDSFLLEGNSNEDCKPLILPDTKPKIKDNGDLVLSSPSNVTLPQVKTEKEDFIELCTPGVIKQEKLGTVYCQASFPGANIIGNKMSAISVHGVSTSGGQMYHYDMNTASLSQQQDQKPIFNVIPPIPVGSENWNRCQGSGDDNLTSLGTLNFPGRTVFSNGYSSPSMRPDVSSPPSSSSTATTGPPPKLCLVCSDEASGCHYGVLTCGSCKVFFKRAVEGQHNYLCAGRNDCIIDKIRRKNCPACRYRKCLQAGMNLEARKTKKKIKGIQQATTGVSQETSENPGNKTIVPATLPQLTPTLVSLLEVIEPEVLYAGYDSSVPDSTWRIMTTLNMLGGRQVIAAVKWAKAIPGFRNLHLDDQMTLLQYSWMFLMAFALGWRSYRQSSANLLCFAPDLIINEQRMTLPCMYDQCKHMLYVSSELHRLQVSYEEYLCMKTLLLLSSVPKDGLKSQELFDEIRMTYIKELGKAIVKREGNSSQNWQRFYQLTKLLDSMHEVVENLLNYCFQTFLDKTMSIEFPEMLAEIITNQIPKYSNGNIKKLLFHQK
Summary of the method: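 Stimulation of a glucocorticoid response element-driven beta-lactamase gene was measured in HeLa cells. Responses were scaled between DMSO basal and 0.1 uM dexamethasone, then fitted for half-maximal stimulation.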

[14] = target: Glucocorticoid receptor (Homo sapiens) (UniProt P04150); test: qHTS assay for small molecule antagonists of glucocorticoid receptor signaling (AID 588533; active = well fitted inhibition curve with a large enough effect in the signal ratio, with a control signal flat, not every such curve was filed as active; the % refers to the signal ratio;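 also: cells stimulated with 2 nM dexamethasone as agonist; % is scaled to controls: 0 for no effect and ±100 for the full control effect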)
Summary of the method: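 Antagonist-mode qHTS: compound titrations added to GRE-bla HeLa cells, then dexamethasone 2 nM final; 18 h, 37 C. CCF4 FRET fluorescence normalized to dexamethasone and DMSO; IC50 from Hill fit.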

[15] = target: Peroxisome proliferator-activated receptor delta (Homo sapiens) (UniProt Q03181); test: qHTS assay for small molecule agonists of peroxisome proliferator-activated receptor delta signaling (AID 588534);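 also: 0% = DMSO basal wells and 100% = positive control agonist at 10 µM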
Sequence of Peroxisome proliferator-activated receptor delta (Homo sapiens) (Q03181 whole entry, looked up): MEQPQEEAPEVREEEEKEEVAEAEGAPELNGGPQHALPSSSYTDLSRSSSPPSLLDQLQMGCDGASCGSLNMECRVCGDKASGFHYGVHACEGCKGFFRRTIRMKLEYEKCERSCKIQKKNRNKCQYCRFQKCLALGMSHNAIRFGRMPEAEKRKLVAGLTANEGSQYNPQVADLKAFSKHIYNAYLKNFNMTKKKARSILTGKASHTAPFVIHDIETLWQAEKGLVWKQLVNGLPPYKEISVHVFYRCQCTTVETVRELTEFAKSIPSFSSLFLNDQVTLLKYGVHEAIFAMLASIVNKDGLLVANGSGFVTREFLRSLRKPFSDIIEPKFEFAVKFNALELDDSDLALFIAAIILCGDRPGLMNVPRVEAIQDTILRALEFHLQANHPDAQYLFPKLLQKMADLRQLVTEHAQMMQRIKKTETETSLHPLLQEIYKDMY
Summary of the method: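 Cell-based beta-lactamase reporter assay run in agonist mode: cells seeded and incubated 5 hrs at 37 C, compounds added and incubated 18 hrs at 37 C. CCF4 dye fluorescence read after 2 hrs at RT; EC50 and efficacy from Hill fits.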

[16] = qHTS assay for small molecule antagonists of peroxisome proliferator-activated receptor delta signaling (AID 588535; active = well fitted inhibition curve with a large enough effect in the signal ratio, with a control signal flat, not every such curve was filed as active; the % refers to the signal ratio;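 as to max response: cells co-treated with a PPAR-delta agonist as stimulator during compound exposure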); conditions: HEK293T PPARd-UAS-bla, beta-lactamase FRET ratio, 18 h; 460 nm channel
Summary of the method: (§1)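 GeneBLAzer PPAR-delta-UAS-bla HEK293T cells in medium with 2% charcoal/dextran FBS were preincubated 5 hrs at 37 C, then given compounds, incubated 18 hrs at 37 C, and read by CCF4 beta-lactamase fluorescence; IC50 from Hill fits.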

[17] = target: Peroxisome proliferator-activated receptor delta (Homo sapiens) (UniProt Q03181); test: as above
Summary of the method: as §1

[18] = target: Peroxisome proliferator-activated receptor gamma (Homo sapiens) (UniProt P37231); test: qHTS assay for small molecule agonists of peroxisome proliferator-activated receptor gamma signaling (AID 588536; active = well fitted curve in the direction sought with a large enough effect in the signal ratio, with a control signal flat, not every such curve was filed as active; the % refers to the signal ratio;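 also: 0% = DMSO basal wells and 100% = rosiglitazone at 2 µM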)
Sequence of Peroxisome proliferator-activated receptor gamma (Homo sapiens) (P37231 whole entry, looked up): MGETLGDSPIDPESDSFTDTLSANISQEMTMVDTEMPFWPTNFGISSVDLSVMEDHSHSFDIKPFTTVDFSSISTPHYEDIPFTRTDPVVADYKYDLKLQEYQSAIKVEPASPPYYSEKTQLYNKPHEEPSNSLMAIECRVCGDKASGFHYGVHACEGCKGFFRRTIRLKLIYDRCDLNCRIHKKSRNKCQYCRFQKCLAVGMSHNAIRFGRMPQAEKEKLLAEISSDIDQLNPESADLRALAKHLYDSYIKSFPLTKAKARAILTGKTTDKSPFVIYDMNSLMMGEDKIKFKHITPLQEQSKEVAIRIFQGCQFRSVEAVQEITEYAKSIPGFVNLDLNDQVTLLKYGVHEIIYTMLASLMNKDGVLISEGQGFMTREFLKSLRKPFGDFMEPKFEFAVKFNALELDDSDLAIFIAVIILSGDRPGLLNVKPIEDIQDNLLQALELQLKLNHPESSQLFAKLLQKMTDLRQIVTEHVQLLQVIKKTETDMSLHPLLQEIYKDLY
Summary of the method: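 GeneBLAzer PPAR-gamma-UAS-bla HEK293 cells in 1% charcoal/dextran-treated FBS medium were treated 16 h at 37 C with compounds. Beta-lactamase activity was read by CCF4 ratio (460/530 nm). Response was normalized to 2 uM rosiglitazone (100%) and DMSO, then Hill-fitted for EC50 and efficacy.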

[19] = target: Peroxisome proliferator-activated receptor gamma (Homo sapiens) (UniProt P37231); test: qHTS assay for small molecule antagonists of peroxisome proliferator-activated receptor gamma signaling (AID 588537; active = well fitted inhibition curve with a large enough effect in the signal ratio, with a control signal flat, not every such curve was filed as active; the % refers to the signal ratio;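 also: reporter cells co-stimulated with 50 nM rosiglitazone agonist during compound treatment; % of control where 0% means no effect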)
Summary of the method: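 PPAR-gamma-UAS-bla HEK293 cells (3000/well, 1% charcoal/dextran-stripped FBS) were preincubated 6-6.5 h at 37 C, given titrated compounds, then stimulated with 50 nM rosiglitazone for 16 h. Beta-lactamase activity was read with CCF4 dye; IC50 came from Hill fits.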

[20] = qHTS assay for small molecule agonists of retinoid X receptor alpha signaling (AID 588544); conditions: HEK293T RXRa-UAS-bla, beta-lactamase reporter, 18 h; 530 nm emission;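 as to activation: 0% = DMSO basal wells and 100% = reference agonist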
[21] = target: Retinoic acid receptor RXR-alpha (Homo sapiens) (UniProt P19793); test: as above
Sequence of Retinoic acid receptor RXR-alpha (Homo sapiens) (P19793 whole entry, looked up): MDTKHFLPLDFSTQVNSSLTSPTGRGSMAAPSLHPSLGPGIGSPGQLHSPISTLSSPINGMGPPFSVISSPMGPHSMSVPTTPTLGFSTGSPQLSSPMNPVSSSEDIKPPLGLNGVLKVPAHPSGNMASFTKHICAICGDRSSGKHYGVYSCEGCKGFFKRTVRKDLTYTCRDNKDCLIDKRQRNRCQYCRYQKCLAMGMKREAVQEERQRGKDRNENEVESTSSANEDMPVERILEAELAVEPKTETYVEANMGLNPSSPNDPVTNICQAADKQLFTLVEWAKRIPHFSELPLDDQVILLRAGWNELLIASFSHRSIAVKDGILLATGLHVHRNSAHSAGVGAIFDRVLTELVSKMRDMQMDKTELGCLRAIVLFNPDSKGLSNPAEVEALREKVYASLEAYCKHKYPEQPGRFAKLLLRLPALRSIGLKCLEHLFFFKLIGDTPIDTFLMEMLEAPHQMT

[22] = qHTS assay for small molecule antagonists of retinoid X receptor alpha signaling (AID 588546; active = well fitted inhibition curve with a large enough effect in the signal ratio, with a control signal flat, not every such curve was filed as active; the % refers to the signal ratio;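 also: cells stimulated with 9-cis-retinoic acid as agonist; % is scaled to controls: 0 for no effect and ±100 for the full control effect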); conditions: HEK293T RXRa-UAS-bla, beta-lactamase ratio, antagonist mode; measured here: W530 green channel, cytotoxicity proxy
Summary of the method: (§2)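 Beta-lactamase reporter inhibition, read as CCF4 fluorescence ratio (ex 405, em 460/530 nm) after 2 h at RT. HEK293T UAS-bla cells, 2500/well, were stimulated with 9-cis-RA at 500 or 100 nM final alongside test compound for 18 h at 37 C.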

[23] = target: Retinoic acid receptor RXR-alpha (Homo sapiens) (UniProt P19793); test: as above; conditions: HEK293T RXRa-UAS-bla, beta-lactamase ratio, antagonist mode
Summary of the method: as §2

[24] = target: Thyroid hormone receptor beta (Homo sapiens) (UniProt P10828); test: qHTS assay for small molecule antagonists of thyroid hormone receptor beta signaling (AID 588547; active = well fitted inhibition curve with a large enough effect in the signal ratio, with a control signal flat, not every such curve was filed as active; the % refers to the signal ratio;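 also: cells stimulated with 0.4 nM T3 agonist during compound exposure; series mostly up to about 77 µM; % is scaled to controls: 0 for no effect and ±100 for the full control effect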); conditions: TR-UAS-bla HEK293, beta-lactamase ratio, antagonist mode, 18 h
Summary of the method: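 TR-UAS-bla GripTite HEK293 cells in 2% charcoal/dextran FBS medium were preincubated 4 h at 37 C, given compound (0.59 nM to 92 uM) plus 0.4 nM T3 (final) for 18 h, then CCF4 for 2 h at RT; Hill fit gave IC50.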

[25] = qHTS assay for small molecule activators of the p53 signaling pathway (AID 651743; active = well fitted activation curve with a large enough effect in the signal ratio, not every such curve was filed as active; the % refers to the signal ratio; also: series mostly up to about 92 µM; % of control where 0% means no effect); conditions: HCT-116 p53RE-bla, beta-lactamase FRET ratio, 16 h; activation: stronger effect = higher value
Summary of the method: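 p53RE-bla HCT-116 cells with a stably integrated beta-lactamase reporter under p53 response elements were plated, rested 5 hours at 37 C/5% CO2, then exposed to compounds in DMSO for 16 hours at 37 C. LiveBLAzer B/G FRET substrate was read after 2 hours at room temperature.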

[26] = qHTS assay for environmental chemicals that activate the Aryl hydrocarbon Receptor (AhR) signaling pathway (AID 651777; active = well fitted curve in the direction sought with a large enough effect; an effect the other way counts as inactive or inconclusive; also: % of control where 0% means no effect; nearly all actives have a fitted effect of over 15% in size); conditions: 1A2-DRE human hepatoma cells, luciferase, 24 h; activation: stronger effect = higher value
Summary of the method: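 Human hepatoma 1A2-DRE cells, stably carrying a dioxin response element and CYP1A2 promoter driving luciferase, were exposed to compounds for 24 hr at 37 C and 5% CO2. Luciferase signal was then read after 30 min One-Glo at room temperature.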

[27] = target: Peroxisome proliferator-activated receptor alpha (Homo sapiens) (UniProt Q07869); test: qHTS assay for small molecule agonists of the peroxisome proliferator-activated receptor alpha (PPARalpha) signaling pathway (AID 651778; active = well fitted curve in the direction sought with a large enough effect; an effect the other way counts as inactive or inconclusive; also: % of control where 0% means no effect); conditions: PathHunter PPARalpha complementation, chemiluminescence, 6 h; stronger effect = higher value
Summary of the method: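 Cells plated at 2,000/well and held overnight at 37 C, 5% CO2, then compound added by pin tool for 6 hr; after PathHunter detection reagent and 60 min at room temperature, chemiluminescence from enzyme complementation was read.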

[28] = qHTS assay for small molecule agonists of the antioxidant response element (ARE) signaling pathway measured by Nrf2-dependant transcriptional activity - cell viability counter screen (AID 720653; active = well fitted curve in the direction sought with a large enough effect in the repeat runs; an effect the other way counts as inactive or inconclusive; also: % is scaled to controls: 0 for no effect and ±100 for the full control effect); conditions: ARE-bla HepG2 viability, CellTiter-Glo ATP luminescence, 16 h; max response: stronger effect = lower value
Summary of the method: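 ARE-bla HepG2 cells (2,000/well) rested 5 hrs at 37C/5% CO2, then exposed to compounds in DMSO for 16 hrs. Viability was read in the same wells as intracellular ATP by luminescence, 30 min at room temperature after reagent addition.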

[29] = qHTS assay for cell viability of HEK293 cells (AID 743288; active = well fitted curve in the direction sought with a large enough effect; an effect the other way counts as inactive or inconclusive; also: % is scaled to controls: 0 for no effect and ±100 for the full control effect; nearly all actives have a fitted effect of over 50% in size); conditions: ATP luminescence (CellTiter-Glo), 18 h; max response: stronger effect = lower value
Summary of the method: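 HEK293 parental, 2,000 cells/well; ≥5 h pre-incubation 37 C; pintool compound addition; 18 h, 37 C; CellTiter-Glo 30 min RT; luminescence read.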

[30] = qHTS assay for cell viability of the p53RE-bla HCT-116 cell line (AID 743292; active = well fitted curve in the direction sought with a large enough effect; an effect the other way counts as inactive or inconclusive; also: % is scaled to controls: 0 for no effect and ±100 for the full control effect; nearly all actives have a fitted effect of over 55% in size)
Summary of the method: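 CellSensor p53RE-bla HCT-116 cells, 4,000/well, preincubated 5 h at 37 C, then exposed to compounds in DMSO for 16 h at 37 C. Viability read as CellTiter-Glo luminescence (intracellular ATP) after 30 min at room temperature.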

[31] = target: Nuclear receptor subfamily 1 group I member 2 (Rattus norvegicus) (UniProt Q9R1A7); test: qHTS assay for small molecule activators of the rat pregnane X receptor (rPXR) signaling pathway (AID 651751; call rule not given here; also: 0% is about no effect); conditions: rPXR reporter cells, luciferase (One-Glo), 24 h
[32] = qHTS assay for small molecule activators of the human pregnane X receptor (PXR) signaling pathway (AID 720659; call rule not given here; also: 0% is about no effect)

C=CC(C)(O)CCC=C(C)C (centres undefined)
inactive: activation [1] -2.97% and 2.71% | Potency [2] | Potency [3] | Potency [4] | Potency [5]

O=c1c2ccccc2nc2n1CCc1c-2[nH]c2ccccc12
inactive: outcome [6] | outcome [7] | outcome [8] | Potency [2] | Potency [3] | Potency [4] | Potency [5]

c1ccc(CN2CCC3(CCCc4ccccc43)CC2)cc1
inactive: outcome [6] | outcome [7] | outcome [8] | Potency [2] | Potency [3] | Potency [4] | Potency [5]

C[C@H](CCC(=O)O)[C@H]1CC[C@H]2[C@@H]3CC[C@@H]4C[C@H](O)CC[C@]4(C)[C@H]3CC[C@]12C
inactive: Potency [9] | Potency [10] | Potency [11] | Potency [12] | Potency [2] | Potency [3] | Potency [4] | Potency [5]

C[C@H]1O[C@H](OC2[C@@H](O)[C@@H](O)C(O)[C@H](O)[C@H]2O)[C@@H](N)C[C@@H]1N=C(N)C(=O)O (some centres undefined)
-16.5%: max response [16]
-6.74%: max response [22]
inactive: Potency [9] | activation [13] -3.89% | Potency [14] | Potency [15] | outcome [17] | outcome [18] | Potency [19] | outcome [21] | Potency [10] | max response [23] -1.33% | activity change % (negative = inhibition) [24] 1.51% | activation [25] 0.472% | activation [26] -0.0561% | max response [27] -0.85% | Potency [12] | max response [28] 3.51% | max response [29] 0.169% | outcome [30] | Potency [2] | Potency [3] | Potency [4] | Potency [5] | max response [31] -0.488% | outcome [32]
-7.18%: max response [20]

Source: PubChem BioAssay (NCATS)
